# Gli-Sufu block = Gli-Sufu pathway antagonism. Sufu-KO-LIGHT fibroblasts, Gli luciferase reporter luminescence. inhibition, % at 5 µM. hit rate 0.74% among 340,000. AID 588413;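 active = inhibition above about 55%, limit read from the data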;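 also: 0% = DMSO-treated cells and 100% = wells with medium but no cells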
# Env fusion inh = blocks HIV Env-driven cell-cell fusion | HeLa-JRFL Env/CEM21 cell fusion, luciferase | hit rate 1.1% among 360,000 | AID 651610 | inhibition, % at 12.3 µM;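 active = mean replicate inhibition score of at least 50 and every replicate individually at or above 50; inconclusive = only one of the two criteria met; inactive = mean below 50 and not all replicates reaching 50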;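 also: 0% = plate neutral controls and 100% = maraviroc near 300 nM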
# GalR3 antagonist = human GalR3 antagonism | HEK293 GalR3-CNG cAMP membrane potential fluorescence; galR3 body fused to GalR1 C-terminus | inhibition, % at 3 µM | hit rate 0.44% among 360,000 | AID 651719;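 active = inhibition above the screen-wide average plus 3 SD, cut at about 13% in these data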;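 also: forskolin and galanin both at EC90 stimulate the cells; cAMP rise reported by CNG channel membrane potential dye signal; 0% = forskolin plus galanin with DMSO and 100% = forskolin alone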
# COUP-TFII inh = inhibitors of human COUP-TFII (NR2F2); inhibition, % at 8.6 µM; AID 686940; hit rate 0.7% among 370,000; HEK293T NGFI-A luciferase reporter, luminescence; P24468;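 active = inhibition above a per-plate cutoff, mean inhibition of test wells between control levels plus 3 SD, cut at about 38% in these data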;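 also: cells cotransfected with COUP-TFII expression vector driving the NGFI-A reporter; 0% = median of COUP-TF2 test wells and 100% = reporter-only cells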
# Target sequence (P24468 whole entry, looked up): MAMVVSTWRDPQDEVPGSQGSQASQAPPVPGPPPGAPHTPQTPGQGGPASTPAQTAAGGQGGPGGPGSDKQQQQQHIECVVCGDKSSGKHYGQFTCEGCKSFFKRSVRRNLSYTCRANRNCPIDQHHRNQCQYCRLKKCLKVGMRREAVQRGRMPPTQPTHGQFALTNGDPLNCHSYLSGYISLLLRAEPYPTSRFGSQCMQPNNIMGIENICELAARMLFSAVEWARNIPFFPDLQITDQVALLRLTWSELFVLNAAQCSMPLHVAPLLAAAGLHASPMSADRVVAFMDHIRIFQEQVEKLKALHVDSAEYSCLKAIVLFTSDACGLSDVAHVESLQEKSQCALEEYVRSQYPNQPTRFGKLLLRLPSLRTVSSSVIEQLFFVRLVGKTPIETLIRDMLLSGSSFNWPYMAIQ
# aDG glyco up = increases alpha dystroglycan glycosylation; activation, % at 10 µM; hit rate 0.22% among 360,000; Pro5-aDG cells, alpha-DG glycosylation AlphaScreen (IIH6); 0% Pro5, 100% B10-LARGE cell signal;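 active = activation of at least 8% versus controls, or a plate z-score of at least 8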;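 also: Pro5 are CHO cells carrying HIG-tagged alpha-DG that lacks glycosylation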
# GalR3 conf = confirmation of human galanin receptor 3 antagonists; shares compounds with GalR3 antagonist; HEK293 GalR3 CNG cAMP biosensor, membrane potential fluorescence; galR3 fused to GalR1 carboxy tail; challenged with forskolin and galanin at EC90; inhibition, % at 3 µM; hit rate 59% among 1,600; AID 652245;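 active = inhibition above the primary screen's cutoff, the mean inhibition of all screened compounds plus 3 SD, cut at about 13% in these data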;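 also: 0% = forskolin plus galanin and 100% = forskolin alone with DMSO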
# HEK-CNG parental = counter-screen for GalR3 antagonists: nonspecific agonists in parental HEK-CNG cells; shares compounds with GalR3 antagonist; HEK293-CNG parental cells, cAMP membrane potential fluorescence; normalised: DMSO wells 0%, forskolin wells 100%; activation, % at 3 µM; hit rate 10% among 1,600; in the data active = activation above about 1.3%
# * = called active by the depositor; i = inactive; ? = inconclusive; . = no result given; [ ] = dose if it differs, or a comment. Compounds with a hit are over-represented: about 2.1% of the library has one in this group of screens.
SMILES,Gli-Sufu block,Env fusion inh,GalR3 antagonist,COUP-TFII inh,aDG glyco up,GalR3 conf,HEK-CNG parental
C#CCOCCOCCOCCNc1nc(N2CCN(C(=O)[C@H]([C@@H](C)CC)n3cc(CCC(=O)O)nn3)CC2)nc(N2CCN(C(=O)[C@H](CCCCN)n3cc(CCC(=O)O)nn3)CC2)n1,-1,-15,.,0,0,-3,0
CCC(=O)NC(c1ccc(C)cc1)c1cc([N+](=O)[O-])c2cccnc2c1O (configuration not stated),-4,26,0,-17,0,.,.
COc1ccc(C(=O)c2ccc3oc(-c4ccc(OC)cc4)c(-c4ccc(O)cc4)c3c2)cc1,-8,33,13*,-17,1,5,-1
C[C@@H]1CCCCO[C@@H](CN(C)Cc2ccncc2)[C@H](C)CN([C@@H](C)CO)C(=O)c2cc(NC(=O)Nc3ccc4c(c3)OCO4)ccc2O1,.,12[16.7 µM],.,.,.,.,.
NC(=O)c1sc2nc3c(c(-c4cccnc4)c2c1N)CCC3,-4,.,-7,-2,0,.,.
C=CC[C@@H](Cc1ccc(F)cc1)C(=O)OC[C@H]1CCCN1C(=O)[C@H](CC=C)CC(=O)NCCO,6,9,14*,10,0,4,0
COc1ccc(-c2cc([C@H]3[C@@H]4C=CCC[C@@]4(C)C(=O)N3Cc3ccccc3)ccc2F)cc1OC,0,18,20*,14,0,12,1
Cc1oc(-c2ccccc2)cc1C(=O)Nc1cccc(/C=C/C(=O)O)c1,3,-4,75*,-8,0,111*,0
O=C(Nc1ccc(Cl)cc1)c1cccc(N2C(=O)C3C4CCC(C4)C3C2=O)c1 (configuration not stated),4,17,92*,8,0,-1,0
Cc1cccc(-c2nnc(N)s2)c1,2,.,13*,-13,0,2,0
CNC(=O)C[C@H]1CC[C@@H]2[C@@H](COc3ccc(NS(=O)(=O)c4cccc(F)c4)cc3C(=O)N2C)O1,.,-5[16.7 µM],.,.,.,.,.
Cc1cc(NC(=O)CSCC(=O)NCc2cccc(C(F)(F)F)c2)no1,2,13,4,-20,0,.,.
CC(C)CC#Cc1ccc2c(c1)O[C@H](CN(C)C(=O)C1CCCCC1)[C@H](C)CN([C@@H](C)CO)S2(=O)=O,.,20[16.7 µM],.,.,.,.,.
COc1ccc(-n2c(C)cc(/C=C3\C(=O)NN(c4ccccc4)C3=O)c2C)cc1,0,.,-11,-14,0,.,.
COc1cc2c(cc1OC)C(c1ccc(C)cc1)NC(=O)C2 (configuration not stated),-6,3,14*,-13,0,3,0
O=C(Nc1ccc(Br)c2ccccc12)c1ccc2ccccc2c1O,39,?,78*,24,0,90*,0
COc1ccc(-c2c3c(cc4ncn(Cc5ccccc5)c24)COC3=O)cc1,-3,6,27*,-32,0,52*,0
O=C(O)CCCCCCCCCCP(=O)(c1ccccc1)c1ccccc1,5,-13,13*,19,0,-2,0
COc1ccc(NC(=O)N(C)C[C@H]2OCCCC[C@@H](C)Oc3ccc(NC(=O)NC(C)C)cc3C(=O)N([C@@H](C)CO)C[C@H]2C)cc1,.,33[16.7 µM],.,.,.,.,.
COc1ccc(NS(=O)(=O)c2ccc3oc(SC(C)C(N)=O)nc3c2)cc1 (configuration not stated),40,19,24*,36,1,0,0
Cc1cccc(C)c1NC(=O)CN(C)C(=O)c1cccc(S(=O)(=O)N2CCN(c3ccc(F)cc3)CC2)c1,46,-1,-7,20,4,.,.
NC(=O)CC[C@H](NC(=O)c1ccc(F)cc1)C(=O)OCC(=O)NCc1ccc2c(c1)OCO2,-3,-17,26*,-58,0,1,0
CN1C(=O)c2cc(NC(=O)Nc3ccccc3)ccc2OC[C@H]2O[C@H](CC(=O)NC3CCC3)CC[C@@H]21,.,19[16.7 µM],.,.,.,.,.
CCOC(=O)C1=C(C)N(C[C@@H]2CC[C@@H](Cc3ccc(-c4ccccc4)cc3)O2)C(=O)NC1c1ccc(Cl)cc1 (some centres not stated),8,48,-7,0,0,.,.
CC(=O)NCCC1CCN(c2nc3nonc3nc2N(C)Cc2ccccc2)CC1,2,5,20*,-2,0,0,0
SMILES,Gli-Sufu block,Env fusion inh,GalR3 antagonist,COUP-TFII inh,aDG glyco up,GalR3 conf,HEK-CNG parental
CN(C)CC(=O)Nc1ccc2c(c1)[C@H]1C[C@H](CC(=O)NCC3CC3)O[C@@H](CO)[C@H]1O2,.,-11[16.7 µM],.,.,.,.,.
Cc1ccc(NC(=O)COC(=O)c2cccnc2Cl)cc1S(=O)(=O)N1CCOCC1,3,4,-4,-18,0,.,.
Cc1cccc(Oc2ccc(N)cc2)c1,-1,-4,-6,13,0,.,.
COc1ccc(CN2C[C@@H](C)[C@H](OC)CN(C)C(=O)c3cc(NC(=O)C4CC4)ccc3OC[C@H]2C)cc1,.,22[16.7 µM],.,.,.,.,.
CCOC(=O)C1=C(C)NC2=C(C(=O)CCC2)C1c1cn(Cc2ccc(Cl)cc2Cl)nc1-c1ccccc1 (configuration not stated),6,121*,16*,-11,1,13*,6.2*
COc1cc(/C=N\NC(=O)c2ccc(-c3ccccc3)cc2)cc(Br)c1O,2,10,15*,-17,0,41*,0
CCOC(=O)C(C)Sc1nc2c(c(=O)[nH]c(=O)n2C)n1CCc1ccccc1 (configuration not stated),-2,.,-2,-7,0,.,.
Nc1nnc(SCC(=O)NCCOc2ccccc2)s1,2,.,18*,12,1,4,0
COC(=O)C1CCN(Cc2ccc(OCCCN3CCN(c4ccc([N+](=O)[O-])cc4)CC3)cc2)CC1,5,12,13*,35,0,114*,3.1*
CCOC(=O)Cn1nc(C)c(NC(=O)COc2cccc(Cl)c2)c1C,1,-3,21*,5,0,0,0
Brc1ccc(CSc2ccc3nnc(-c4cccnc4)n3n2)cc1,26,17,-5,-43,0,.,.
COc1ccc2[nH]c(=O)c(CN(Cc3ccco3)C(c3nnnn3Cc3ccccc3)C(C)C)cc2c1 (configuration not stated),4,54*,13*,-13,1,0,0
Cc1ccc(CSc2nnc([C@@H]3CCCN3)o2)cc1,-4,-15,-4,-2,0,.,.
C[C@@H]1CN([C@@H](C)CO)C(=O)c2cc(-c3ccccc3)cnc2O[C@@H]1CN(C)Cc1ccccn1,.,-20[16.7 µM],.,.,.,.,.

# Assay outcomes as filed in PubChem BioAssay.
